Measured values taken from PubChem BioAssay (NCI).
The panel holds about 83,000 compounds, 20% with a hit somewhere; the sample as a whole holds those more often.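 Step 1: grow cells in 96-well plates. Step 2: add test compound at a single concentration. Step 3: incubate 48 h. Step 4: record percent growth.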 The source made the active and inactive calls. The calls were made as follows: active = growth percent below 10; inactive = the rest.

Tests used:
Test in all cases: NCI-60 one-dose screen, 48 h (100 = growth as untreated, 0 = no growth, -100 = all killed)
Conditions in all cases: 10 µM unless noted
[1] = system: K-562 leukemia
[2] = system: MALME-3M melanoma
[3] = system: MDA-MB-231 breast
[4] = system: RXF 393 renal
[5] = system: SF-268 CNS
[6] = system: SF-295 CNS
[7] = system: SF-539 CNS
[8] = system: UACC-257 melanoma
[9] = system: M14 melanoma
[10] = system: DU-145 prostate

Measured: growth

COc1cc(-c2nc(/C=C3/C(=O)Nc4ccccc43)c3ccccn23)cc(OC)c1OC
inactive: [1] 52.2% | [2] 74.4% | [3] 40.7% | [4] 76.2% | [5] 47% | [6] 92% | [7] 83.6% | [8] 70.8% | [9] 77.6%

COc1ccccc1Nc1nnc(COc2ccc(CNC(=O)CCCC/C=C/C(C)C)cc2OC)o1
inactive: [10] 99% | [1] 67.9% | [3] 99.2% | [4] 103% | [5] 90.8% | [6] 88.8% | [7] 93.4% | [8] 96.7% | [9] 95.4%

CCCCCC(=C/c1ccccc1)/C=N/N=C(N)N
inactive: [2] 37% | [7] 45.5%
active: [1] 5.26% | [4] -31.3% | [6] -64.3% | [9] -64.5%

COc1ccc(Cn2cc3c(c2-c2ccccc2)CCc2cnoc2-3)cc1OC
active: [7] -22.1%
inactive: [10] 21.3% | [1] 14.1% | [3] 35% | [4] 13.1% | [5] 47.1% | [8] 61.9% | [9] 30.5%

COC(=O)/C=C/c1cc(O)c2oc(-c3ccc(O)c(O)c3)c(C(=O)OC)c2c1
inactive: [10] 17.5% | [2] 57.4% | [3] 31.1% | [5] 25.2% | [8] 60.4% | [9] 21%
active: [6] -11.3% | [7] 2.83%

COc1ccc(C(=O)CN2C(=O)NC(c3ccccc3)(c3ccccc3)C2=O)cc1
inactive: [10] 116% | [2] 108% | [3] 106% | [4] 105% | [5] 101% | [6] 98.8% | [7] 92.9% | [8] 98.7% | [9] 103%

Cc1ccc(C(=O)NN)cc1
inactive: [1] 91.6% | [2] 117% | [4] 103% | [6] 111% | [7] 114% | [9] 113%

COc1ccc(Cn2cc3c(c2)-c2oncc2CC3)cc1OC
active: [4] 9.09% | [7] -21.5% | [9] 4.9%
inactive: [10] 10.3% | [1] 16.9% | [3] 16.9% | [5] 33.1% | [8] 59.2%

Cc1c(CN(C)C)cc(C(C)C)cc1C(C)C
inactive: [10] 113% | [2] 124% | [3] 104% | [4] 112% | [5] 111% | [6] 116% | [7] 118% | [8] 108% | [9] 108%

NNC(=S)N1N=C(c2cc3ccccc3o2)CC1c1c[nH]c2ccccc12 (configuration not stated)
inactive: [10] 50.9% | [3] 41.6% | [4] 77.7% | [5] 29.6% | [6] 38.9% | [7] 57.9% | [8] 64.2% | [9] 52.1%
active: [1] 9.64%

CCNc1nnc(COc2ccc(CNC(=O)CCCC/C=C/C(C)C)cc2OC)o1
inactive: [10] 109% | [1] 91.6% | [3] 104% | [4] 120% | [5] 97.1% | [6] 97.1% | [7] 104% | [8] 105% | [9] 102%

CC[C@@H](C)/C=C(C)/C=C/C(=O)c1c(O)c(-c2ccc(OC(=O)[C@@]34CC[C@@](C)(C(=O)O3)C4(C)C)cc2)cn(O)c1=O
active: [5] -1.52% | [6] -9.51% | [8] 2.75% | [9] -35.8%
inactive: [10] 10.8% | [3] 36.7% | [4] 31.6% | [7] 16.7%

CCCCCCCCCCCCCCCCC(=O)O.CCCCCCCCCCCCCCCCCC(=O)O.CCCCCCCCCCCCCCCCCC(=O)O.CCCCCCCCCCCCCCCCCC(=O)O.CCCCCCCCCCCCCCCCCC(=O)O.CO[CH-]OC12COC1CC(O)C1(C)C(O)C(OC(C)O)C3=C(C)C(OC(=O)C(O)C([NH-])c4ccccc4)CC(O)(C(OC(=O)c4ccccc4)C21)C3(C)C.[Cu+].[Zn].[Zn].[Zn].[Zn].[Zn] (configuration not stated)
inactive: [2] 69.5% | [3] 13.8% | [4] 24.3% | [5] 47.6% | [6] 16.5% | [8] 80.6% | [9] 35.5%
active: [1] 8.31%

C=CCN(C)C
inactive: [10] 119% | [2] 111% | [3] 97.7% | [4] 111% | [5] 106% | [6] 103% | [7] 109% | [8] 106% | [9] 107%

C=C1CCC2C3(C)COC(c4ccccc4)OC3CCC2(C)C1C/C=C1/C(=O)OCC1O (configuration not stated)
inactive: [2] 99.8% | [3] 89.4% | [6] 87.6% | [9] 80.6%

COc1cc(Cn2ccc3c2-c2oncc2CC3)cc(OC)c1
inactive: [10] 43.7% | [1] 24.9% | [3] 44.1% | [4] 54.6% | [5] 50% | [6] 24.2% | [7] 19.6% | [8] 53.4% | [9] 12.7%

COc1ccc(C2=C/C(=C\c3ccc(Cl)cc3)C(=O)NN2C(=S)NN)cc1
inactive: [10] 108% | [1] 93.9% | [3] 96.1% | [4] 105% | [5] 95.8% | [6] 96.3% | [7] 111% | [8] 104% | [9] 99.5%
